Measurements as given in ChEMBL document CHEMBL3433997, “St. Jude Leishmania screening dataset” (2016).

Experiments:
Type in all cases: functional
[1] = molecular target: Solute carrier family 2, facilitated glucose transporter member 1 (Homo sapiens) (UniProt P11166); test: ST_JUDE_LEISH: Cytotoxicity at 2uM final concentration against transgenic Leishmania Mexicana promastigotes LmGLUT1 that are glucose transport deficient and complemented with the human glucose transporter GLUT1. Activity is measured by DNA content using SYBR green in vitro
[2] = molecular target: Hexose transporter 1 (Plasmodium falciparum) (UniProt O97467); test: ST_JUDE_LEISH: Cytotoxicity at 2uM final concentration against transgenic Leishmania Mexicana promastigotes LmPfHT that are glucose transport deficient and complemented with the Plasmodium falciparum hexose transporter. Activity is measured by DNA content using SYBR green in vitro
[3] = molecular target: Glucose transporter (Leishmania mexicana) (UniProt O61059); test: ST_JUDE_LEISH: Cytotoxicity at 2uM final concentration against transgenic Leishmania Mexicana promastigotes LmGT2 that are glucose transport deficient and complemented with the L. Mexicana glucose transporter 2. Activity is measured by DNA content using SYBR green in vitro

Chain of Solute carrier family 2, facilitated glucose transporter member 1 (Homo sapiens) (P11166 whole entry): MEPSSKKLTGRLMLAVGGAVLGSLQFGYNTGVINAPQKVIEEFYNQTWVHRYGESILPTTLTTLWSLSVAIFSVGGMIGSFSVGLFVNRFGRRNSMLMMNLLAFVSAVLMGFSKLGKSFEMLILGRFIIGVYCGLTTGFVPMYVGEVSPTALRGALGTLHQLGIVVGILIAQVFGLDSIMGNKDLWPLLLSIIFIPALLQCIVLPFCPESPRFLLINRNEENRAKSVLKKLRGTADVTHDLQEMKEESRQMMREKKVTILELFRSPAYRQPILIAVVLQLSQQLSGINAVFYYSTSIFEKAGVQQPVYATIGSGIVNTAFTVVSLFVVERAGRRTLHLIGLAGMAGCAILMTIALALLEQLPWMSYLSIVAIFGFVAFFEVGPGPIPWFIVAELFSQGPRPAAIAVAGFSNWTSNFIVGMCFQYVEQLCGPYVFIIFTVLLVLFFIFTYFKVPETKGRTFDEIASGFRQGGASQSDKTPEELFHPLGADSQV

Structure (SMILES)	inhibition [1]	inhibition [2]	inhibition [3]
CC(C)CCNCc1ccc(OCc2cccc(COc3ccc(CNCCC(C)C)cc3I)c2)c(I)c1	0.58%	-0.4%	-0.23%
CC(Oc1ccc(Cl)cc1)C(=O)Nc1cc(C(F)(F)F)ccc1N1CCOCC1 (stereo not given)	8.02%	10.4%	6.86%
CN(C)c1nc(NN=Cc2cc(Cl)ccc2O)nc(Nc2ccc(F)cc2)n1	13%	11%	10.9%
O=C(/C=C/c1ccc(Cl)c(Cl)c1)N1CCC(CCN2CCC(c3nc4cc(O)ccc4[nH]3)CC2)CC1	1.92%	0.59%	-0.62%
COc1ccc(CNC2Cc3ccccc3C2)cc1-c1ccc(S(=O)(=O)NCCc2ccccn2)s1	0.76%	0.03%	2.04%
COc1cc(C(=O)N2CCC(CCN3CCC4(CC3)CN(S(C)(=O)=O)c3ccccc34)CC2Cc2ccc(Cl)c(Cl)c2)cc(OC)c1OC (stereo not given)	3.23%	4.25%	3.27%
O=C(c1ccccc1[N+](=O)[O-])N(Cc1ccccc1)c1ccccn1	4.59%	4.79%	6.57%
Clc1ccc(CNCCCCCCNCc2ccc(Cl)cc2)cc1	-1.01%	1.71%	-1.04%
CSc1ccccc1NC(=S)NC1CCN(CCCCCNC(=O)/C=C/c2ccc(Cl)c(Cl)c2)CC1	4.66%	4.89%	4%
O=C(Nc1ccc(F)cc1)N1CCCN(c2ccnc3cc(Cl)ccc23)CC1	0.02%	0.34%	1.11%
COc1cccc(CCNc2nc(NCc3ccccc3)c3cc(OC)c(OC)cc3n2)c1	7.51%	5.93%	1.86%
Cc1cc2ccccc2n1CC(=O)N1CC(C(=O)N2CCCCC2)Oc2ccccc21 (stereo not given)	-0.25%	3.02%	2.89%
COc1cc2c(Nc3ccc(NC(=O)c4ccccc4)cc3)ncnc2cc1OCCCN1CCOCC1	3.25%	3.13%	4.08%
CCCCCCCNCCNc1cc(C)nc2ccccc12	2.03%	7.41%	2.79%
CCCCCCNC(=N)c1ccc(OCCCCCOc2ccc(C(=N)NCCCCCC)cc2)cc1	58.5%	59.4%	37.2%
COc1ccc2c(c1)[nH]c1c(C=Cc3ccccc3)nccc12	6.16%	5.09%	3.77%
CNCc1ccc(CN(C)c2nc(N)c3cc(OC)c(OC)cc3n2)cc1	4.8%	5.4%	6.34%
CC(C)CCNCC(O)Cn1c2ccc(Cl)cc2c2cc(Cl)ccc21 (stereo not given)	0.18%	0.29%	0.33%
CC(=O)N(C)C1CCN(Cc2ccc(-c3ccc(-c4nc5cc(F)ccc5[nH]4)s3)cc2)C1 (stereo not given)	8.07%	5.96%	6.2%
Cc1nn(C)cc1C(C)Nc1nncc(-c2ccc(C(F)(F)F)cc2)n1 (stereo not given)	2.34%	2.27%	3.38%
CCC(O)c1ccc(Br)cc1NC(=O)c1cccc(Cl)c1 (stereo not given)	-1.21%	1.01%	-0.55%
Cc1nc(-c2cccc(Nc3nccc(NCC(O)c4ccccc4C)n3)c2)cs1 (stereo not given)	2.79%	3.57%	3.17%
Cc1onc(-c2ccccc2Cl)c1C(=O)Nc1cc(Cl)c(Cl)cc1Cl	3.43%	5.64%	4.95%

Structure (SMILES)	inhibition [1]	inhibition [2]	inhibition [3]
COc1ccc(CN2CCCN(Cc3ccc(C(=O)Nc4ccc(Cl)cc4)cc3)CC2)cc1	4.35%	5.51%	6.65%
NS(=O)(=O)Cc1cccc(-c2ccnc3ccc(-c4cccc(S(N)(=O)=O)c4)cc23)c1	3.2%	0.84%	1.72%
CC(C)CN1CCCN(Cc2cccc(NC(=O)c3ccc(Cl)c(Cl)c3)c2)CC1	10.4%	10.2%	4.5%
CC(C)Cn1cc(C2CCN(CCN3CCC(CNC(=O)c4ccc(NC(=O)c5cc(Cl)cc(Cl)c5)cc4)CC3)CC2)c2ccccc21	1.27%	4.22%	1.97%
O=C(CSc1nc(-c2ccccc2Cl)ns1)Nc1cccc(F)c1	-0.07%	-0.93%	5.3%
O=C(NC1CCN(Cc2ccccc2)CC1)c1cccc(-c2nc3ccc(Cl)cc3[nH]2)c1	1.15%	2.61%	2.94%
Cc1cnccc1/C=C/c1cccc(OCCCN2CCc3ccc(S(C)(=O)=O)cc3CC2)c1	2.21%	2.58%	2.19%
CCOc1cc(Br)c(C(C)NC(=O)c2cccc(OC)c2)cc1OCC (stereo not given)	0.82%	0.03%	-0.19%
COCCCn1c(=N)c(C(=O)NCCc2ccc(OC)cc2)cc2c(=O)n3cccc(C)c3nc21	4.69%	5.42%	8.16%
O=[N+]([O-])c1ccc(C=NNc2nc(Nc3ccccc3)nc(Nc3ccccc3)n2)o1	13.4%	18.9%	2.58%
Oc1cccc(Nc2ccnc3cc(-c4ccncc4)ccc23)c1	10.6%	9.58%	8.68%
CCOC(=O)N1CCN(CCCCCNc2cc(C)nc(NC(=N)Nc3ccc(Cl)cc3)n2)CC1	6.99%	8.05%	6.08%
CN1CCCN(Cc2ccc(-c3cccc(NC(=O)c4ccc(Cl)cc4)c3)cc2)CC1	3.92%	0.88%	0.76%
COc1cccc(-c2cc(C(F)(F)F)n3ncc(C(=O)Nc4cc(C)ccc4O)c3n2)c1	2.75%	3.89%	3.36%
CCN(CC)CCNc1ccnc2c3ccccc3n(C)c12	-1.54%	0.22%	-0.19%
CN(Cc1cnc2nc(N)nc(N)c2n1)c1ccc(C(=O)N[C@H](CCC(=O)OC(C)(C)C)C(=O)N[C@@H](CCC(=O)OC(C)(C)C)C(=O)OC(C)(C)C)cc1	2.25%	1.59%	3.05%
CCCNC(=O)C1CCN(C(c2ccccc2)c2ccc(Cl)c(Cl)c2)CC1 (stereo not given)	4.42%	5.75%	3%
CC(C)c1sc(N2CCN(C)CC2)nc1C(=O)NCCc1ccc(Cl)c(Cl)c1	2.62%	2.93%	2.34%
CCCOc1c(CCNCCCCNCCc2ccc3ccccc3c2OCCC)ccc2ccccc12	60.8%	13.6%	40.1%
O=C(NC1CCN(Cc2ccccc2O)C1)c1cccc(C(F)(F)F)c1 (stereo not given)	0.25%	0.49%	-9.49%
CN(CCN)Cc1ccc(-c2ccc(-c3nc4cc(C(F)(F)F)ccc4[nH]3)s2)cc1	15.1%	14.8%	11.4%
CCCNC[C@@H](O)[C@H](Cc1ccccc1)NC(=O)c1cc(NCC)cc(N2CCCC2=O)c1	1.25%	2.29%	0.72%
